# Test results published in paper PMC7862700, “An all-to-all approach to the identification of sequence-specific readers for epigenetic DNA modifications on cytosine”.
# Columns and labels:
# Assay in all cases: DAPPL (digital affinity profiling via proximity ligation, sequencing); 10 mM Tris-HCl pH 7.5, 50 mM NaCl, 1 mM DTT, 4% glycerol, room temperature, 30 min; GST-TFs on glutathione beads, 16-mer random dsDNA library, 0.1% formaldehyde crosslink after washing; high values mean tight binding
# Conditions in all cases: protein: recombinant; tags: N-terminal GST; dsDNA, one strand shown
# ELK1 = target: T1, ELK1 (Homo sapiens, UniProt P19419 1-428)
# T1 sequence: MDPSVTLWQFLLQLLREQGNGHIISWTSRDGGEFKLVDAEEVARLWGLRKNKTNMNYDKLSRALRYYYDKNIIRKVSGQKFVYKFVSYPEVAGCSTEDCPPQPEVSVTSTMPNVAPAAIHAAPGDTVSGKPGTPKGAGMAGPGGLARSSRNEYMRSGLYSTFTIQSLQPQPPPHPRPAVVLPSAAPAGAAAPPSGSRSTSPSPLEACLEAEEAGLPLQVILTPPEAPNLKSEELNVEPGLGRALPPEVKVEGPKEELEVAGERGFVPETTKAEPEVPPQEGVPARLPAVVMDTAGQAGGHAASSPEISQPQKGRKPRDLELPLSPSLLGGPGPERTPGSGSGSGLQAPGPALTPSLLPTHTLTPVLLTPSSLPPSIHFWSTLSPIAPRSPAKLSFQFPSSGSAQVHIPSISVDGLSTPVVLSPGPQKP
# Method in brief: (§1)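 Yeast served to express human transcription factors as GST fusions, which were then captured on glutathione beads and labelled with DNA barcodes. Pooled with a tag-only sample, they were incubated with 200 nmole of a 16-mer random double-stranded DNA library for 30 min at room temperature in Tris/NaCl/DTT/glycerol buffer, washed, crosslinked with 0.1% formaldehyde, ligated by proximity, amplified by PCR and sequenced. Dividing each hexamer's read frequency for a factor by its frequency for the tag-only sample gives the binding signal.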
# ERG = target: T2, ERG (Homo sapiens, UniProt P11308 1-479)
# T2 sequence: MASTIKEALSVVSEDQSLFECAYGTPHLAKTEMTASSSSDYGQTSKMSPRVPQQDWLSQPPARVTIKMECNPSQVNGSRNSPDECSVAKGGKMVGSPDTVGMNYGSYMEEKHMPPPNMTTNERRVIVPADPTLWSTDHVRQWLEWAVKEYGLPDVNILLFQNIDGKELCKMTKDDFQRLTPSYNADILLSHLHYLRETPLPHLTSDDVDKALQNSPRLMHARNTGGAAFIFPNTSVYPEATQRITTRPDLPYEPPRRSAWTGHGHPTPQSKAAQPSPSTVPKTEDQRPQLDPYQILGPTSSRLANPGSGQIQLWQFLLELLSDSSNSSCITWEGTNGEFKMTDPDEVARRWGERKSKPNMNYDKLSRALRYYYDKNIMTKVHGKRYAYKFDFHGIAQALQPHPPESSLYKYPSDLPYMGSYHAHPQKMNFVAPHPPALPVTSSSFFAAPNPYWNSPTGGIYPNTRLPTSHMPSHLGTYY
# Method in brief: as §1
# ELF1 = ELF1 (Homo sapiens, UniProt P32519 1-619)
# Method in brief: as §1
# EHF = target: T3, EHF (Homo sapiens, UniProt Q9NZC4 1-300)
# T3 sequence: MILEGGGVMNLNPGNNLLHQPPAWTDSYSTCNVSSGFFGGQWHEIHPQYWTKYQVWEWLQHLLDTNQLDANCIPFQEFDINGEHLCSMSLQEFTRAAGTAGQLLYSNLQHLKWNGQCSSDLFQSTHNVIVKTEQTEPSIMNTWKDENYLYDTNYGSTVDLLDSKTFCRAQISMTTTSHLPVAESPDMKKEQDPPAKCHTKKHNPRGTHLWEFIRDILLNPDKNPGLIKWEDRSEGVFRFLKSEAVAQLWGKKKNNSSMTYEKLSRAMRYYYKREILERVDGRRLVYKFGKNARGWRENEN
# Method in brief: as §1
# SPIB = SPIB (Homo sapiens, UniProt Q01892 1-262)
# Method in brief: as §1
# ETV5 = ETV5 (Homo sapiens, UniProt P41161 1-510)
# Method in brief: as §1
# ELF4 = ELF4 (Homo sapiens, UniProt Q99607 1-663)
# Method in brief: as §1
# ELK4 = target: T4, ELK4 (Homo sapiens, UniProt P28324-2 1-405)
# T4 sequence: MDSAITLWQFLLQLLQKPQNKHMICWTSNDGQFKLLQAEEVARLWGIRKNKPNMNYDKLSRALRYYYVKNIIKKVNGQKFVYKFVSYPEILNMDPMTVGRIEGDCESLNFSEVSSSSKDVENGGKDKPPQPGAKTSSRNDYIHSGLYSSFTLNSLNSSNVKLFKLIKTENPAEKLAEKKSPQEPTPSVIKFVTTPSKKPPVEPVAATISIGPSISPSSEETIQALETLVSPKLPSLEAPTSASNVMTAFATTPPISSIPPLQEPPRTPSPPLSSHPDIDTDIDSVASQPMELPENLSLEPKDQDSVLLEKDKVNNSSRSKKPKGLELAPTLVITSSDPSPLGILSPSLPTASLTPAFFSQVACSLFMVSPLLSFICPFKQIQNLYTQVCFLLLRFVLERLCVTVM
# Method in brief: as §1
# ETV2 = target: T5, ETV2 (Homo sapiens, UniProt O00321 1-342)
# T5 sequence: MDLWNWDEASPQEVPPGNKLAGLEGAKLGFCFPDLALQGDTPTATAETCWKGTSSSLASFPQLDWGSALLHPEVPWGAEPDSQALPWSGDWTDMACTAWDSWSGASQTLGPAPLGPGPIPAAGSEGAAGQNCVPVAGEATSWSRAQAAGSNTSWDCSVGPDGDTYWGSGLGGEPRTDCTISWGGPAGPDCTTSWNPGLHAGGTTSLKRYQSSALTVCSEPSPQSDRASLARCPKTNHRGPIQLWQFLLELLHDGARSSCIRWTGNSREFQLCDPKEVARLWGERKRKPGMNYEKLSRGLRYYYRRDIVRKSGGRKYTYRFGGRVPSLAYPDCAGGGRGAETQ
# Method in brief: as §1
# ETV1 = ETV1 (Homo sapiens, UniProt P50549 1-477)
# Method in brief: as §1
# ERF = target: T6, ERF (Homo sapiens, UniProt P50548 1-548)
# T6 sequence: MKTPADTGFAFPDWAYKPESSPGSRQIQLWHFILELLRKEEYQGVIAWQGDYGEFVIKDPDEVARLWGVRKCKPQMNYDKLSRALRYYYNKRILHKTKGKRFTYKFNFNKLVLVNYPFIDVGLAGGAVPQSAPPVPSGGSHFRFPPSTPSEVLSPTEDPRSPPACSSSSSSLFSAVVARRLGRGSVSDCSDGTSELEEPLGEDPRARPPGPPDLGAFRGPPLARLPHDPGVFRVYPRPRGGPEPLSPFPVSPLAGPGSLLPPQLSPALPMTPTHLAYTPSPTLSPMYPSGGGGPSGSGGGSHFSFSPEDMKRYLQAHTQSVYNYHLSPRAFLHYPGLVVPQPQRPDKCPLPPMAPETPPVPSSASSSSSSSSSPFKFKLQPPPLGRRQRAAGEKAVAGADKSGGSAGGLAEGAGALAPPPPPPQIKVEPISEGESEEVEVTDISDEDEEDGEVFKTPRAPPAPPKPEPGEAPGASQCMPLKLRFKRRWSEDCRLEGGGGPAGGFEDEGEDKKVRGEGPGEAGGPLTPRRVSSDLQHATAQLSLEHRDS
# Method in brief: as §1
# ETV3L = target: T7, ETV3L (Homo sapiens, UniProt Q6ZN32 1-361)
# T7 sequence: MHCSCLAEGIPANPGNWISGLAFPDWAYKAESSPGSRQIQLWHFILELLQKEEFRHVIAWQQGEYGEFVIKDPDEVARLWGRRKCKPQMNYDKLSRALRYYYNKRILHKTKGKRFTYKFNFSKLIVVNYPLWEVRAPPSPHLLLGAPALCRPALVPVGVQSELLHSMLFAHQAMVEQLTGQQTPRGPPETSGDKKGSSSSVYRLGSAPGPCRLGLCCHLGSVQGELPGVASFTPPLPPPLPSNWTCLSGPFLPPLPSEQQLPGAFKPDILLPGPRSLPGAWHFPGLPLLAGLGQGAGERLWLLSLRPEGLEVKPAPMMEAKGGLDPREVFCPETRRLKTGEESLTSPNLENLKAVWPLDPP
# Method in brief: as §1
# ETS2 = target: T8, ETS2 (Homo sapiens, UniProt P15036 1-469)
# T8 sequence: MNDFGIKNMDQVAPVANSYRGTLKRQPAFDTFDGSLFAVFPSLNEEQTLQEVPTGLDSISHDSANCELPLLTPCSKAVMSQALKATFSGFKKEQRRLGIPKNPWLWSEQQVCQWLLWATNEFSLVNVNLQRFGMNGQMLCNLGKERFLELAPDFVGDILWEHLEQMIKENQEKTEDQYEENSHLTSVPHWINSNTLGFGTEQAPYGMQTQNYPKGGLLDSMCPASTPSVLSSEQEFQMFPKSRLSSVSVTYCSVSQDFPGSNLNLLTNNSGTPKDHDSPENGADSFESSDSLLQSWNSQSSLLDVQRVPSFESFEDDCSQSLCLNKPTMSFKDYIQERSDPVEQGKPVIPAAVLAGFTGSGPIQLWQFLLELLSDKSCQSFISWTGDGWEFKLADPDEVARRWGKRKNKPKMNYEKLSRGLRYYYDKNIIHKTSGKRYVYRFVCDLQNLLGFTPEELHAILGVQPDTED
# Method in brief: as §1
# SPDEF = target: T9, SPDEF (Homo sapiens, UniProt O95238 1-335)
# T9 sequence: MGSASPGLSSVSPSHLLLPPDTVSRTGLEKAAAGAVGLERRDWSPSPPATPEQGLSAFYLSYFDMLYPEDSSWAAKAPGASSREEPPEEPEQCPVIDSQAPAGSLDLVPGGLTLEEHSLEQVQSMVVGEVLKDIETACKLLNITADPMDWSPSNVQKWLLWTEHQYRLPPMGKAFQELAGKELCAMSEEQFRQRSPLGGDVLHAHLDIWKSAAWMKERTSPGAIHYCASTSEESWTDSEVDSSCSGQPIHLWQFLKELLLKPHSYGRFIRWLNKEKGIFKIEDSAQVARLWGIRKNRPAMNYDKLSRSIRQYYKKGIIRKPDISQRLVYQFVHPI
# Method in brief: as §1
# ETV7 = target: T10, ETV7 (Homo sapiens, UniProt Q9Y603 1-341)
# T10 sequence: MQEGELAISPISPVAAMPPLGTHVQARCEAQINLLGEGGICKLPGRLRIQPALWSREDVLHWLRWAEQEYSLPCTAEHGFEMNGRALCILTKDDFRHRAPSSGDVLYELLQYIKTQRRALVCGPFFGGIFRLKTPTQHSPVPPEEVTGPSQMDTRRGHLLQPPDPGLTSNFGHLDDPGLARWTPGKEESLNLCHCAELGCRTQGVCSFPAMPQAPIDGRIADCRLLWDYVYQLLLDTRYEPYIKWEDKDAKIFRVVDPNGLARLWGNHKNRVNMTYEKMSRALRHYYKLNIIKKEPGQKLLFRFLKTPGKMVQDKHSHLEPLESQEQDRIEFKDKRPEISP
# Method in brief: as §1
# ETV3 = target: T11, ETV3 (Homo sapiens, UniProt P41162-2 1-143)
# T11 sequence: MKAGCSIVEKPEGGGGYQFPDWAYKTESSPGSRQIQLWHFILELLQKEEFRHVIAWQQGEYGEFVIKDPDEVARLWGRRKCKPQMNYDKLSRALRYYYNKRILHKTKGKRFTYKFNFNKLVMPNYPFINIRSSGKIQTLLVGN
# Method in brief: as §1
# ETV6 = ETV6 (Homo sapiens, UniProt P41212 1-452)
# Method in brief: as §1
# Chain of ELF1 (P32519 whole entry): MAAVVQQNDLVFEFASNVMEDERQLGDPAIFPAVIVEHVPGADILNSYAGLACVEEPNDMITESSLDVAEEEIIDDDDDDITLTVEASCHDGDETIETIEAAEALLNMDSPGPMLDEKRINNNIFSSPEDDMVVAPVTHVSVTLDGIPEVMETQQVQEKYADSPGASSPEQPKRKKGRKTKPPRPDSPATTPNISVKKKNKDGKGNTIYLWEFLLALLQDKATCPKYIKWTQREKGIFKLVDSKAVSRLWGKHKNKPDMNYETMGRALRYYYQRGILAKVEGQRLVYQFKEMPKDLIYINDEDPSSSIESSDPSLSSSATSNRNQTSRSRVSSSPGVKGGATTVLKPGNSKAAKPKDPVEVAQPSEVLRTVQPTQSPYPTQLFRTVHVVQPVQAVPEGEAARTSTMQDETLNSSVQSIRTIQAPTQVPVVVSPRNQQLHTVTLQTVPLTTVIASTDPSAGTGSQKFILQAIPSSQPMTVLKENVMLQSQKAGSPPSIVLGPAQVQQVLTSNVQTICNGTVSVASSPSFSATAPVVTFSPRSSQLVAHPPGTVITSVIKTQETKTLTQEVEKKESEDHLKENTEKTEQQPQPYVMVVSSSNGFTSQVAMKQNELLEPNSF
# Chain of ETV6 (P41212 whole entry): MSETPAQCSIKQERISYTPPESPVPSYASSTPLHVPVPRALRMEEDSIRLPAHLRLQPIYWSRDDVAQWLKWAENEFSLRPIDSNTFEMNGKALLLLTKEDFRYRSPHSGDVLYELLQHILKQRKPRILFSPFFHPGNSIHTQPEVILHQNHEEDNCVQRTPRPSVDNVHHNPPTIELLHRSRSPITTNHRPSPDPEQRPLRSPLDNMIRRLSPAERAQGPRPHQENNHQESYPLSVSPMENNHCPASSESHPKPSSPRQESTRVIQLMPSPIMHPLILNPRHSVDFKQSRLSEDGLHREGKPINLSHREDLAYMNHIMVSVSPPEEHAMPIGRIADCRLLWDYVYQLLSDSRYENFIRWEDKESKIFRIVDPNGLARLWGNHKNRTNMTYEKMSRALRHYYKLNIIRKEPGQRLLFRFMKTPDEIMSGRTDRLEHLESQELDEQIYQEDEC
# Chain of ETV1 (P50549 whole entry): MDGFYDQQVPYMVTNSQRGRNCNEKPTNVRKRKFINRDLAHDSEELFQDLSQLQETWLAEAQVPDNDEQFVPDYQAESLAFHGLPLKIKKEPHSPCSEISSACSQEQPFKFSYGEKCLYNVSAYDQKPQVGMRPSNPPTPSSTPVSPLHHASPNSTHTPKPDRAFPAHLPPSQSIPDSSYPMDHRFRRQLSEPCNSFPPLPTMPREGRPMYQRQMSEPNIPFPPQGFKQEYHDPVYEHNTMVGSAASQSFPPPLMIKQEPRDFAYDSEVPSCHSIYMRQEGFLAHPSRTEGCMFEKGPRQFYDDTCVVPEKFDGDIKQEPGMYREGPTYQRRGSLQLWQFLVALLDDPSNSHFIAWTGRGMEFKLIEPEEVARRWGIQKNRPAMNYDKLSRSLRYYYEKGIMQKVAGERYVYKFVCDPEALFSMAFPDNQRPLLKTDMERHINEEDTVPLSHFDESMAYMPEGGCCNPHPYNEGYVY
# Chain of ETV5 (P41161 whole entry): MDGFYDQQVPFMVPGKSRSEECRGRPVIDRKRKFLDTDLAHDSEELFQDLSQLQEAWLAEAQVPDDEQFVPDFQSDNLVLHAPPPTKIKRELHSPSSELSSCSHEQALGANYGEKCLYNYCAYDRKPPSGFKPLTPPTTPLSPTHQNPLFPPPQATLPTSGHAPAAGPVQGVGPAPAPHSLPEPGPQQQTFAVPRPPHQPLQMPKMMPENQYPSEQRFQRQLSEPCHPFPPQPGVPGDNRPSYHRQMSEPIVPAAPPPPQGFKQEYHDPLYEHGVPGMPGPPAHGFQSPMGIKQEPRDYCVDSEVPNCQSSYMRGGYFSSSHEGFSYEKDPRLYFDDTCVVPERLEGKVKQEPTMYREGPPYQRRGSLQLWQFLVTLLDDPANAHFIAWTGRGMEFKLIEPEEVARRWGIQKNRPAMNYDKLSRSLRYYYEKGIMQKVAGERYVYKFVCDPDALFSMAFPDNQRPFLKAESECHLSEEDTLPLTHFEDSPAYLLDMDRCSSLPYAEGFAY
# Chain of ELF4 (Q99607 whole entry): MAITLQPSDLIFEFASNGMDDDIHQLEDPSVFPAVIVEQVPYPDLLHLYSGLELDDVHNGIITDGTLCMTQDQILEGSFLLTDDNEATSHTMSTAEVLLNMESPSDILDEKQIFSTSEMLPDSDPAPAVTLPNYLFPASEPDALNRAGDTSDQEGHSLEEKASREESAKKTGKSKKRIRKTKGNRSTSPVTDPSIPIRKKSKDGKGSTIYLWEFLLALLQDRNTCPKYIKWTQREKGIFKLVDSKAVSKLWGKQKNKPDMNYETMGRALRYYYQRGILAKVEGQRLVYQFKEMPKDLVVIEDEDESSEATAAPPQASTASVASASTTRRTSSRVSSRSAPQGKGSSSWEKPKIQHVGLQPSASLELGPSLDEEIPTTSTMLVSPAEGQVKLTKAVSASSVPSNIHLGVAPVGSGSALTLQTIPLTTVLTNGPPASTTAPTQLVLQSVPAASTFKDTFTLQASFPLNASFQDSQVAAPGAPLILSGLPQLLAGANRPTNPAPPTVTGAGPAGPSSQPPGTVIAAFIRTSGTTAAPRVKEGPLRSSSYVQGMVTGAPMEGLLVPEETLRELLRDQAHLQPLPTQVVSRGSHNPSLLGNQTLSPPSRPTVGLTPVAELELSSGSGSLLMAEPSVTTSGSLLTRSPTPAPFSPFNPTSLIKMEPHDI
# Chain of SPIB (Q01892 whole entry): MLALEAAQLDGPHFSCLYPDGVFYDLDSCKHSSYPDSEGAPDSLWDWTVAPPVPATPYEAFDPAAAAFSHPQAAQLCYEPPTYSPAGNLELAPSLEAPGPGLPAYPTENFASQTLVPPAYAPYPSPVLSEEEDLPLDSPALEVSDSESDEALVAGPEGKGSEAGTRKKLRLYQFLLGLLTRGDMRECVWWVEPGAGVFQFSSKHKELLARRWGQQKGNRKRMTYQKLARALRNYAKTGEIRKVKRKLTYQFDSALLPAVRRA
sequence,measurement,setting,value
CATGTT,binding signal,ELK1,"1.07 fold enrichment (6-mer frequency, TF over GST control)"
same,binding signal,ERG,"1.04 fold enrichment (6-mer frequency, TF over GST control)"
same,binding signal,ELF1,"1.06 fold enrichment (6-mer frequency, TF over GST control)"
same,binding signal,EHF,"1.03 fold enrichment (6-mer frequency, TF over GST control)"
same,binding signal,SPIB,"1.03 fold enrichment (6-mer frequency, TF over GST control)"
same,binding signal,ETV5,"1.03 fold enrichment (6-mer frequency, TF over GST control)"
same,binding signal,ELF4,"1.05 fold enrichment (6-mer frequency, TF over GST control)"
same,binding signal,ELK4,"1.1 fold enrichment (6-mer frequency, TF over GST control)"
same,binding signal,ETV2,"1.11 fold enrichment (6-mer frequency, TF over GST control)"
same,binding signal,ETV1,"1.15 fold enrichment (6-mer frequency, TF over GST control)"
same,binding signal,ERF,"1.05 fold enrichment (6-mer frequency, TF over GST control)"
same,binding signal,ETV3L,"1.06 fold enrichment (6-mer frequency, TF over GST control)"
same,binding signal,ETS2,"1.01 fold enrichment (6-mer frequency, TF over GST control)"
same,binding signal,SPDEF,"1.02 fold enrichment (6-mer frequency, TF over GST control)"
same,binding signal,ETV7,"1.1 fold enrichment (6-mer frequency, TF over GST control)"
same,binding signal,ETV3,"1.12 fold enrichment (6-mer frequency, TF over GST control)"
same,binding signal,ETV6,"1.1 fold enrichment (6-mer frequency, TF over GST control)"
